This assay concerns the target Solute carrier family 2, facilitated glucose transporter member 1 (Homo sapiens) (UniProt P11166). As to the kind of experiment: ST_JUDE_LEISH: Cytotoxicity at 2uM final concentration against transgenic Leishmania Mexicana promastigotes LmGLUT1 that are glucose transport deficient and complemented with the human glucose transporter GLUT1. Activity is measured by DNA content using SYBR green in vitro. In kind it is functional.
Sequence of Solute carrier family 2, facilitated glucose transporter member 1 (Homo sapiens) (P11166 whole entry): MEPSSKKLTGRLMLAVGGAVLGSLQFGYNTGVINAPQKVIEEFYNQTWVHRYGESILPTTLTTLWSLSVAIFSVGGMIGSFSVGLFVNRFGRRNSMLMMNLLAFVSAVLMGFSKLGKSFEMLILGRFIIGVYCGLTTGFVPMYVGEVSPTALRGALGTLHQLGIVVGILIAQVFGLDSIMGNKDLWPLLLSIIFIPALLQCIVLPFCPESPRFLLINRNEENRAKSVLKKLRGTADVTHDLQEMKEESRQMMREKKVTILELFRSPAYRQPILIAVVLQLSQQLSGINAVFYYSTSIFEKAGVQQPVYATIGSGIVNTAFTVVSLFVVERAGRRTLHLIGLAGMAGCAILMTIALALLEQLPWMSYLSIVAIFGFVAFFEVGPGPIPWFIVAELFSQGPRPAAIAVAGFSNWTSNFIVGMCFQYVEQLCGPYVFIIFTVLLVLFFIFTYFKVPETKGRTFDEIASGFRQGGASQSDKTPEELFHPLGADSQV
Usually inhibition stands for the change of the read-out against control, counted positive when it falls. `O=C(Nc1ccc([N+](=O)[O-])cc1O)Nc1ccccc1Oc1ccccc1`: the inhibition is -1.52%.
For the molecule `Cc1cc(-c2ccc(NC(=O)N3CCc4cc(Br)c(N5CCN(C)CC5)cc43)cc2)ccc1C#N`, the inhibition stood at 11.9%.
As to `Cc1ccccc1C1CCN(C2CCC(NC(=O)/C=C/c3ccc(Cl)cc3)CC2)CC1` (stereo not given), the inhibition was found to be 1.76%.
For the molecule `CC1(C)NC(N)=NC(=N)N1OCc1cccc(Cl)c1Cl`, the inhibition was determined as 2.02%.
As for `CCN(CC)CCCNc1nccc(N(C)c2ccc(NC(=O)Nc3cc(C(F)(F)F)ccc3F)cc2)n1`, the inhibition is 11.7%.
Take `CCCCN(CCCC)CCCN(CCCN(CCCC)CCCC)c1cc(C)nc(Nc2ccc(Cl)cc2)n1`: the inhibition was -0.03%.
With `COc1ccc(CCC(C)N2CC(N)C(c3cn(C)c4cnccc34)C2)cc1` (stereo not given), the inhibition was found to be 9.7%.
In the case of `N=C(N)Nc1nc(-c2cccc(NC(=O)Cc3ccccc3)c2)cs1`, the inhibition stood at 2.29%.
The value for `COc1ccc(-c2c3c(=O)n(C)c(=O)n(C)c3c3nnc4ccccc4n23)cc1` was 0.81%.
`CC(C)=CCc1c(-c2ccc(O)cc2O)oc2c3c(cc(O)c2c1=O)OC(C)(C)C=C3`: the inhibition is 5.72%.
As to `Cc1cc(F)ccc1[C@H]1C[C@H](N2CCOCC2)CCN1C(=O)N(C)[C@@H](C)c1cc(C(F)(F)F)cc(C(F)(F)F)c1`, the inhibition came out at 0.71%.
The value for `CCOc1cc(Cc2cnc(N)nc2N)ccc1OC` was 0.52%; that for `O=C(Nc1cccc(N2CCC(NCc3cnn(-c4cccc(F)c4)c3)CC2)c1)c1ccncc1` was -0.97%.
The same measure for `CCCCC(CC)NC(=O)[C@H]1CNCCN1C(=O)CCCc1ccccc1` (stereo not given in full): 1.73%.
With `CCOc1ccc(C(C)NC(=O)C2COc3ccccc3O2)cc1OCC` (stereo not given), the inhibition turned out to be 2.23%.
The same measure for `CC(CC(=O)NCC1(c2ccc(F)cc2Cl)CCOCC1)C(=O)c1ccc(Cl)cc1` (stereo not given): 0.34%; for `CC(C)NCc1cccc(-c2ccc(NS(=O)(=O)c3cccc4cccnc34)cc2)c1`: 13.8%; for `CS(=O)(=O)c1ccc(-c2cnc(N)c(-c3cccc(O)c3)c2)cc1`: 6.6%.
The value for `O=C(Nc1nc(-c2ccccn2)cs1)c1ccc(S(=O)(=O)N2CCc3ccccc32)cc1` was 9.61%.
Take `O=C(CCCCCNC(=O)c1ccc(O)c(-c2ccc(Cl)c(Cl)c2)c1)NCCc1ccc(Cl)c(Cl)c1`: the inhibition is -0.22%.
The same measure for `Nc1nc(N)c2c(ccc3c2ccn3Cc2ccc3c(c2)OCO3)n1`: 97.8%; for `CCCC1N=C(N)N=C(N)N1c1ccc(C)c(C)c1` (stereo not given): -0.66%; for `Cc1ccccc1C1CCN(c2ccc(C(=O)NC3CC3)cn2)CC1`: -0.44%.
On to `COc1ccc(CNC(=N)Nc2nc(-c3ccc(OCCCn4ccnc4)cc3)cs2)cc1`, for which the inhibition is 10.6%.
The value for `CN1CCN(c2cc3c(cc2Cl)CCN3C(=O)Nc2ccc(NC(=O)c3ccc(C(F)(F)F)cc3)cc2)CC1` was 3.11%; that for `C=Cc1c(C2CCN(CCCCNC(=O)c3ccc(-c4ccc(C#N)cc4)cc3)CC2)ccc2c1CCCC2` was 1.77%.
The same measure for `Cc1cc(C(F)(F)F)n2nc(C(=O)N(C)Cc3cncn3Cc3ccc(F)cc3)cc2n1`: 0.88%.
The value for `Cc1cccc2nc(-c3cccc(-c4ccc(NC(=O)C(C)CN5CCN(C)CC5)cc4)c3)[nH]c12` (stereo not given) was 1.5%; that for `COc1ccc2ccccc2c1C=NN=c1cc[nH]c2ccc(F)cc12` was 3.72%; that for `OCCN1CCN(c2ccc(Nc3ccnc4cc5ccccc5cc34)cc2)CC1` was 28.2%.
Regarding `O=C(NCCCCN1CCN(CC=Cc2ccccc2)CC1)c1ccc(NC(=O)c2cc(Cl)cc(Cl)c2)cc1`, the inhibition was -0.99%.
Turning to `O=C(/C=C/c1ccc(Cl)cc1)NCCCCCN1CCCN(C(=O)Nc2cccc(Cl)c2)CC1`, the inhibition was -2.75%.
In the case of `O=S(=O)(c1c(Cl)cc(Cl)cc1Cl)N1CCCCC(c2ccc(F)c(F)c2)=N1`, the inhibition turned out to be 0.21%.
Consider `Cc1cc(N)nc2ccc(-c3ccc(CN)cc3)cc12`, for which the inhibition came to 9.09%.
Take `N=C(N)NN=Cc1ccc2ccc3ccccc3c2c1`: the inhibition is 5.52%.
The same measure for `C#Cc1cccc(NC(=O)[C@H](CC2CCCCC2)Nc2ccc(C#N)c3ccccc23)c1`: 2.22%; for `Cc1cc(OCCCN2CCC(NS(=O)(=O)c3ccc(C(F)(F)F)cc3)CC2)c2ccccc2n1`: 1.59%; for `Clc1cccc(CNc2nc(NCCc3c[nH]cn3)nc(NC3CCCCC3)n2)c1`: 3.76%.
The same measure for `CCc1c[nH]c2c(N3CCCC3=O)cc(C(=O)N[C@@H](Cc3ccccc3)[C@H](O)CNC(C)(C)c3cccc(OC)c3)cc12`: -0.15%; for `CN(C)c1ccc(-c2ccc(C(=O)NC3CCN(Cc4ccc(C(C)(C)C)cc4)CC3)s2)cc1`: 2.66%.

For the origin of these results see ChEMBL document CHEMBL3433997, “St. Jude Leishmania screening dataset” (2016).
